Inconclusive results are not listed. Calls of active or inactive are those of the source. Unless noted, the call rests on the fitted dose curve; in most records, active means well fitted curve in the direction sought with a large enough effect in the repeat runs; inconclusive means weak or mixed curves; inactive means no such curve, though single readings can be large; an effect the other way counts as inactive or inconclusive.
What was measured:
[1] = qHTS assay to identify aromatase inhibitors - cell viability counter screen (AID 743084);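 further: cells stimulated with testosterone during compound exposure; nearly all actives have a fitted effect of over 55% in size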
[2] = biological target: Aryl hydrocarbon receptor (Homo sapiens) (UniProt P35869); experiment: qHTS assay to identify small molecule that activate the aryl hydrocarbon receptor (AhR) signaling pathway (AID 743085);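 further: HG2L7.5c1 human HepG2 liver cells with stably integrated DRE-driven firefly reporter; series mostly up to about 70 µM; nearly all actives have a fitted effect of over 15% in size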
Method in brief: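 Measured in HG2L7.5c1 cells: CellTiter-Fluor signal (30 min incubation, 37C) for viability, then luciferase luminescence (30 min, room temperature). Compound contact time was 24 h at 37C, following a 5 h pre-incubation.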

[3] = qHTS assay to identify small molecule that activate the aryl hydrocarbon receptor (AhR) signaling pathway - cell viability counter screen (AID 743086);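 further: HepG2 liver cells carrying the AhR DRE luciferase reporter; series mostly up to about 70 µM; nearly all actives have a fitted effect of over 45% in size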
Method in brief: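 Cytotoxicity counter screen: CellTiter-Fluor signal (30 min, 37 C) in 4000 HepG2 cells/well carrying the DRE-luciferase reporter, following 24 h compound exposure at 37 C.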

[4] = biological target: Peroxisome proliferator-activated receptor gamma (Homo sapiens) (UniProt P37231); experiment: qHTS assay to identify small molecule agonists of the peroxisome proliferator-activated receptor gamma (PPARg) signaling pathway (AID 743094; active means well fitted activation curve with a large enough effect in the signal ratio in the repeat runs, not every such curve was filed as active; the % refers to the signal ratio)
Method in brief: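 GeneBLAzer PPARg UAS-bla HEK293H cells carrying a stably integrated beta-lactamase reporter were pre-incubated 5 h at 37C, then exposed to compounds in DMSO for 17 h at 37C; LiveBLAzer B/G FRET substrate was added for 1 h at room temperature and fluorescence read.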

[5] = biological target: Peroxisome proliferator-activated receptor gamma (Homo sapiens) (UniProt P37231); experiment: qHTS assay to identify small molecule antagonists of the peroxisome proliferator-activated receptor gamma (PPARg) signaling pathway (AID 743191; calls by dose curve; further: series mostly up to about 63 µM; nearly all actives have a fitted effect of over 30% in size)
Method in brief: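 Beta-lactamase reporter under UAS control in HEK293H PPARg-bla cells; compound treatment 17 h at 37C. Read-out: fluorescence intensity after 1 h room-temperature incubation with LiveBLAzer B/G FRET substrate.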

[6] = qHTS assay to identify small molecule antagonists of the peroxisome proliferator-activated receptor gamma (PPARg) signaling pathway - cell viability counter screen (AID 743194); further: nearly all actives have a fitted effect of over 55% in size
Method in brief: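 Viability was measured as CellTiter-Glo luminescence in GeneBLAzer PPARg UAS-bla HEK293H cells. These cells had been exposed 17 h at 37 C to compounds together with rosiglitazone at 50 nM final, with the beta-lactamase readout taken in the same wells.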

[7] = qHTS assay for small molecule agonists of the antioxidant response element (ARE) signaling pathway (AID 743202; active means well fitted activation curve with a large enough effect in the signal ratio in the repeat runs, not every such curve was filed as active; the % refers to the signal ratio)
Method in brief: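 Quantitative high-throughput format in HepG2 cells bearing an integrated ARE-beta-lactamase reporter. Compound exposure lasted 16 h at 37 C, and fluorescence was read 2 h after adding LiveBLAzer B/G substrate at room temperature.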

[8] = qHTS assay for small molecule agonists of the antioxidant response element (ARE) signaling pathway - cell viability counter screen (AID 743203; calls by dose curve; further: nearly all actives have a fitted effect of over 55% in size)
Method in brief: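 CellSensor ARE-bla HepG2 cells, 2,000 per well, rested 5 hrs at 37C/5% CO2, then exposed to compound in DMSO for 16 hrs; viability read as CellTiter-Glo luminescence after 30 min at room temperature, in the reporter wells.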

[9] = qHTS assay for small molecule activators of the heat shock response signaling pathway (AID 743210; active means well fitted activation curve with a large enough effect in the signal ratio in the repeat runs, with a control signal flat, not every such curve was filed as active; the % refers to the signal ratio;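 further: HeLa cells with beta-lactamase reporter driven by heat shock elements; series mostly up to about 63 µM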)
Method in brief: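 HeLa HSE-bla cells, overnight plating; cpd in DMSO 5 h, 37 C; LiveBLAzer B/G FRET substrate 2.5 h RT; fluorescence intensity read.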

[10] = qHTS assay for small molecule activators of the heat shock response signaling pathway - cell viability counter screen (AID 743209); further: nearly all actives have a fitted effect of over 50% in size
Method in brief: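 CellSensor HSE-bla HeLa cells, plated overnight at 37 C/5% CO2, were exposed to compounds in DMSO for 5 h at 37 C. Viability was then read in the same wells by CellTiter-Glo luminescence after 30 min at room temperature.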
On the % scale 0 is the no-effect control and ±100 the full control effect.

Chain of Aryl hydrocarbon receptor (Homo sapiens) (P35869 whole entry, looked up): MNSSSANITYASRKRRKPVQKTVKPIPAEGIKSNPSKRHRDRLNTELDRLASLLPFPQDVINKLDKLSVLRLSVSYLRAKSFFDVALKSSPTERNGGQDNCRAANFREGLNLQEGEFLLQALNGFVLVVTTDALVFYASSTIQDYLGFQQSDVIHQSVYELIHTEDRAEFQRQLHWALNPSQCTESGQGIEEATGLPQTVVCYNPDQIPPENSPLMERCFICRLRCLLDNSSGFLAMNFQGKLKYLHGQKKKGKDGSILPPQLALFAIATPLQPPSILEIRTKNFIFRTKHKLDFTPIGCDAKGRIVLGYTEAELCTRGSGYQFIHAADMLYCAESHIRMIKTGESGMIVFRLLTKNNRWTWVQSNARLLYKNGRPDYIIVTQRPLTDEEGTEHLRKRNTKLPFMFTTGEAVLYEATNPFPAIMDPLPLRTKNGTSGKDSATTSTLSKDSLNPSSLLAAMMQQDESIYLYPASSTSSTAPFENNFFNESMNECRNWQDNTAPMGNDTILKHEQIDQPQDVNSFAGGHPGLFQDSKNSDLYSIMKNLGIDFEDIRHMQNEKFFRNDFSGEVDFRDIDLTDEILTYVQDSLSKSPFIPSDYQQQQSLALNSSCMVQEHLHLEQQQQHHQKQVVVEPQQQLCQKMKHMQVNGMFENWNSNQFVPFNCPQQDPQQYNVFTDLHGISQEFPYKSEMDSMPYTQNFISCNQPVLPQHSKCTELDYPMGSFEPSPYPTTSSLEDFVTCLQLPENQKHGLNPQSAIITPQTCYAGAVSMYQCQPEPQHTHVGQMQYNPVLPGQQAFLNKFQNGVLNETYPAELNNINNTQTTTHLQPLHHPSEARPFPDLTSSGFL
Chain of Peroxisome proliferator-activated receptor gamma (Homo sapiens) (P37231 whole entry, looked up): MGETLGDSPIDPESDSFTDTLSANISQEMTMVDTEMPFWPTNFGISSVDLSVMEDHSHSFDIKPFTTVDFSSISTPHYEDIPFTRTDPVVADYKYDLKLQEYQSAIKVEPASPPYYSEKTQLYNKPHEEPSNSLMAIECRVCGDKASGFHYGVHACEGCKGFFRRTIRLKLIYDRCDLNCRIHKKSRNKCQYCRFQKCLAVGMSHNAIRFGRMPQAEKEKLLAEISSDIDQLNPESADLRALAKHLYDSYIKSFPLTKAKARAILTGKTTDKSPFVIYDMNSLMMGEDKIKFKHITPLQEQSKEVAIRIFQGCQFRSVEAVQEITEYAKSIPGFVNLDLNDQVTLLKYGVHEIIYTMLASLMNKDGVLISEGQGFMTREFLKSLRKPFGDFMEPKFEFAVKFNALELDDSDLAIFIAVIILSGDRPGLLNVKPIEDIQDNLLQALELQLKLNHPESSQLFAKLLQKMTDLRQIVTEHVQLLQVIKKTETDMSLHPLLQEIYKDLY

C[N+](C)(C)CCOC(=O)CCC(=O)OCC[N+](C)(C)C
inactive: Potency [1] | Potency [2] | Potency [3] | Potency [4] | Potency [5] | Potency [6] | Potency [7] | Potency [8] | Potency [9]

CCn1cc(C(=O)O)c(=O)c2cnc(N3CCNCC3)nc21
inactive: Potency [1] | Potency [2] | Potency [3] | Potency [4] | Potency [5] | Potency [6] | Potency [7] | Potency [8] | Potency [10] | Potency [9]

CC(CSC(=O)c1ccccc1)C(=O)N1C[C@@H](Sc2ccccc2)C[C@H]1C(=O)O (stereo not given in full)
inactive: Potency [1] | Potency [2] | Potency [3] | Potency [4] | Potency [5] | Potency [6] | Potency [7] | Potency [8] | Potency [9]

Nc1ccc(S(=O)(=O)Nc2ccccc2)cc1
inactive: Potency [1] | Potency [2] | Potency [3] | Potency [4] | Potency [5] | Potency [6] | Potency [7] | Potency [8] | Potency [10]

COc1ccc(C(=O)N2CCN(CC(=O)N3CCOCC3)CC2)cc1
inactive: Potency [1] | Potency [2] | Potency [3] | Potency [4] | Potency [5] | Potency [6] | Potency [7] | Potency [8] | Potency [9]

OC(C#CCN1CCCC1)(c1ccccc1)c1ccccc1
inactive: Potency [1] | Potency [2] | Potency [3] | Potency [4] | Potency [5] | Potency [6] | Potency [7] | Potency [8] | Potency [10] | Potency [9]

NC(N)=NCCC[C@H](N)C(=O)O
inactive: Potency [1] | Potency [2] | Potency [3] | Potency [4] | ratio activity, negative = inhibition [5] 0.163% [at 5.95 µM] | activity change, negative = cytotoxicity [6] 5.54% [at 5.95 µM] | activation [7] 0.601% [at 8.36 µM] | viability change, negative = cytotoxic [8] 9.06% [at 8.36 µM] | activity change, negative = cytotoxicity [10] 4.58% [at 5.95 µM] | activation [9] 0.502% [at 5.95 µM]

C=C(C)C(=O)OCC
inactive: Potency [1] | Potency [2] | Potency [3] | Potency [4] | Potency [5] | Potency [6] | Potency [7] | Potency [8] | Potency [9]

O=C1c2ccccc2S(=O)(=O)N1CCCCN1CCN(c2ncccn2)CC1
inactive: Potency [1] | Potency [2] | Potency [3] | Potency [4] | Potency [5] | Potency [6] | Potency [7] | Potency [8] | Potency [10] | Potency [9]

CCN(CC)CCOC(=O)C(Cc1cccc2ccccc12)CC1CCCO1 (stereo not given)
inactive: Potency [1] | Potency [2] | Potency [3] | Potency [4] | Potency [5] | Potency [6] | Potency [7] | Potency [8] | Potency [10] | Potency [9]

O=C(OCCc1ccccc1)c1ccccc1
inactive: Potency [1] | Potency [2] | Potency [3] | Potency [4] | Potency [5] | Potency [6] | Potency [7] | Potency [8] | Potency [10] | Potency [9]

CC(=O)NO
inactive: Potency [1] | Potency [2] | Potency [3] | Potency [4] | Potency [5] | Potency [6] | Potency [7] | Potency [8] | Potency [9]

CCCCCCCC/C=C\CCCCCCCC(=O)OCC
inactive: Potency [1] | Potency [2] | Potency [3] | Potency [4] | Potency [5] | Potency [8] | Potency [10] | Potency [9]

CC(C)(COC(=O)c1ccccc1)COC(=O)c1ccccc1
inactive: Potency [1] | Potency [2] | Potency [3] | Potency [4] | Potency [5] | Potency [7] | Potency [8] | Potency [10] | Potency [9]

CCCCCCCCCCCC(=O)OC[C@@H](O)[C@H]1OC[C@H](OCCO)[C@H]1OCCO
inactive: Potency [1] | Potency [2] | Potency [3] | Potency [4] | Potency [5] | Potency [6] | Potency [8]

CCC(Cl)CCC(Cl)C(Cl)CC(Cl)C(Cl)C(Cl)CCl (stereo not given)
inactive: Potency [1] | Potency [2] | Potency [3] | Potency [4] | Potency [5] | Potency [6] | Potency [8] | Potency [10]

CC(=O)c1ccc2c(c1)N(CCCN(C)C)c1ccccc1S2
inactive: Potency [1] | Potency [2] | Potency [3] | Potency [4] | Potency [5] | Potency [6] | Potency [8] | Potency [10] | Potency [9]

S=C([S-])NCCNC(=S)[S-].[Mn+2]
inactive: Potency [1] | Potency [2] | Potency [3] | Potency [4] | Potency [5] | Potency [8] | Potency [10]

CCCCNc1ccc(C(=O)OCCOCCOCCOCCOCCOCCOCCOCCOCCOC)cc1
inactive: Potency [1] | Potency [2] | Potency [3] | Potency [4] | Potency [5] | Potency [8] | Potency [10] | Potency [9]

Cc1cc(C(=O)O)ccc1[N+](=O)[O-]
inactive: Potency [1] | Potency [2] | Potency [3] | Potency [4] | Potency [5] | Potency [7] | Potency [8] | Potency [10] | Potency [9]

CN(C)c1ccc(CCO)cc1
inactive: Potency [1] | Potency [2] | Potency [3] | Potency [4] | Potency [5] | Potency [6] | Potency [8] | Potency [9]

CCOc1ccc(N)c([N+](=O)[O-])c1
inactive: Potency [1] | Potency [2] | Potency [3] | Potency [4] | Potency [5] | Potency [6] | Potency [8] | Potency [10] | Potency [9]

CC(=O)c1ccc2c(c1)N(CCCN1CCC(CCO)CC1)c1ccccc1S2
inactive: Potency [1] | Potency [2] | Potency [3] | Potency [4] | Potency [5] | Potency [6] | Potency [9]

CCCCCCCCCCO[C@@H]1O[C@H](CO)[C@@H](O)[C@H](O)[C@H]1O
inactive: Potency [1] | Potency [2] | Potency [3] | Potency [4] | Potency [5] | Potency [8] | Potency [10] | Potency [9]

CC(COCCO)OCCO (stereo not given)
inactive: Potency [1] | Potency [2] | Potency [3] | Potency [4] | Potency [5] | Potency [6] | Potency [8] | Potency [10] | Potency [9]
